For five compounds, composite z-score and z-score results are on record in PubChem BioAssay.

The source made the active and inactive calls.

The test system of experiment [1] is Plasmodium falciparum Sir2 (PF13_0152, Sir2A). The experiment is described as follows: Plasmodium falciparum Sir2A binding compounds – biochemical, small-molecule microarray, 635 nm fluorescence, primary screen (AID 1098).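 Note: score merges spot fluorescence intensity with its signal-to-noise ratio.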 As to conditions: fluorescence 635 nm, higher = more signal.
Experiment [2] can be described thus: probe aDKK1 binding to arrayed compounds – biochemical, biotinylated probe, 635/667 nm fluorescence, primary screen (AID 1099).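 Note: score merges 667nm spot fluorescence with signal to noise across triplicate slides.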 The conditions noted are these: small-molecule microarray, higher = more signal.
Experiment [3] can be described thus: probe aCHRDL2 binding to arrayed compounds – biochemical, biotinylated probe, 635/667 nm fluorescence, primary screen (AID 1100). The conditions noted are these: small-molecule microarray, higher = more signal.
The nature of experiment [4]: change in splice reporter luminescence, either direction, cell-based, HEK293, spliceosome inhibition project, primary screen (AID 1101).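 Note: HEK293 cells carrying a splicing-competent luciferase reporter gene; test concentration not given here.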 The conditions noted are these: HEK293 splicing luciferase reporter, 24 h, higher = more signal, called active from +8 up or from −8 down.
For experiment [5], the target named is Fibroblast growth factor 10 (Homo sapiens) (UniProt O15520). The experiment can be described thus: compounds binding fibroblast growth factor 10 – biochemical, small-molecule microarray, 635 nm fluorescence, primary screen (AID 1102). The conditions noted are these: FGF10 binding, fluorescence 635 nm, higher = more signal.
The test system of experiment [6] is glycogen synthase kinase-3 (GSK3A per assay name; protocol says GSK3B). The experiment is described as follows: compounds binding glycogen synthase kinase-3 – biochemical, small-molecule microarray, 635 nm fluorescence, GSK3A, primary screen (AID 1103). Note: the record names both GSK3A and GSK3B. The conditions noted are these: fluorescence 635 nm, higher = more signal.
The target in experiment [7] is Epidermal growth factor receptor (Homo sapiens) (UniProt P00533). The experiment can be described thus: compounds binding epidermal growth factor receptor – biochemical, small-molecule microarray, 635 nm fluorescence, primary screen (AID 1104).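 Note: score merges 667 nm emission intensity with spot signal to noise over triplicate slides.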 The conditions noted are these: EGFR binding, higher = more signal.
Experiment [8] has as its target Follistatin-related protein 3 (Homo sapiens) (UniProt O95633). The experiment can be described thus: compounds binding follistatin-related protein 3 – biochemical, small-molecule microarray, 635 nm fluorescence, primary screen (AID 1105).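 Note: score merges emission near 667 nm and signal to noise per printed spot across three slides.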 The conditions noted are these: FSTL3 binding, higher = more signal.
For experiment [9], the target named is Dickkopf-related protein 1 (Homo sapiens) (UniProt O94907). The experiment is described as follows: small molecules binding DKK1 protein – biochemical, small-molecule microarray, 635 nm fluorescence scan, primary screen (AID 1106).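 Note: score merges emission near 667 nm with signal to noise over three replicate slides.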 The conditions noted are these: higher = more signal.
For experiment [10], the system named is Inhibin beta A chain (activin A). The experiment is described as follows: small molecules binding activin A – biochemical, small-molecule microarray, 635 nm fluorescence scan, primary screen (AID 1107).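 Note: mouse activin A protein probed at 4.33 µg/mL on printed slides; score merges bound-protein fluorescence near 667 nm with spot signal-to-noise.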 As to conditions: INHBA, higher = more signal.
Experiment [11] has as its system Human papillomavirus type 1a protein E7 (residues 44-93). The experiment can be described thus: small molecules binding HPV E7 44-93 – biochemical, small-molecule microarray, residues 44-93, 635 nm fluorescence, primary screen (AID 1108).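 Note: E7 fragment applied at 1 µg/mL in TBST for 1 h at 4 C; score combines spot fluorescence with its signal to noise ratio.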 As to conditions: fluorescence 635 nm, higher = more signal.
Experiment [12] in a line: hepatitis C replication reporter changes, two-sided – Huh7 cells, luciferase reporter, HCV replication inhibitor project, primary screen (AID 1109).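 Note: huh7 hepatoma cells harbouring a luciferase neomycin HCV replicon reporter; luciferase luminescence as measure of HCV replicon replication; test concentration not given here.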 The conditions noted are these: Huh7 HCV replicon luciferase reporter, 48 h; higher = more signal. A general note: In a reporter assay the amount or activity of a reporter protein is the signal.
The target in experiment [13] is Left-right determination factor 2 (Homo sapiens) (UniProt O00292). The experiment can be described thus: small molecules binding LEFTY2 protein – biochemical, small-molecule microarray, 635 nm fluorescence scan, primary screen (AID 1110). As to conditions: higher = more signal.
The target of experiment [14] is Calmodulin-1 (Homo sapiens) (UniProt P0DP23). The experiment is described as follows: small molecules binding calmodulin-1 with EGTA – biochemical, small-molecule microarray, Cy5-labelled CALM1, profiling panel (AID 1111).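 Note: labelled calmodulin applied in Tris saline Tween buffer holding calcium plus EGTA and DTT.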 As to conditions: Cy5-CALM1 binding fluorescence, higher = more signal.
For experiment [15] the target is unchanged. The experiment is described as follows: small molecules binding Ca-loaded calmodulin-1 – biochemical, small-molecule microarray, Cy5-labelled CALM1, plus calcium, artefact control for SMM control-protein annotation, profiling panel (AID 1112).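 Note: score merges spot fluorescence with signal to noise from triplicate slides.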 As to conditions: Cy5-CALM1 binding fluorescence, higher = more signal.
Experiment [16] can be described thus: probe aWnt5a binding to arrayed compounds – biochemical, biotinylated probe, 635/667 nm fluorescence, primary screen (AID 1113).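 Note: score merges 667 nm fluorescence intensity with signal-to-noise per printed feature.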 The conditions noted are these: small-molecule microarray, higher = more signal.
The nature of experiment [17]: probe aShh binding to arrayed compounds – biochemical, biotinylated probe, 635/667 nm fluorescence, primary screen (AID 1114).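 Note: probe is biotin-labelled aShh protein from a stem cell growth factor screen; measures binding of labelled protein to compounds printed on the slide; score merges feature fluorescence at 667 nm with signal-to-noise.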 As to conditions: small-molecule microarray, higher = more signal.
Experiment [18] is described as follows: probe aNog binding to arrayed compounds – biochemical, biotinylated probe, 635/667 nm fluorescence, primary screen (AID 1115).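 Note: probe is biotinylated aNog protein used at 0.15 µg/mL for 1 h at 4 C; z-score combines 667 nm fluorescence of each spot with its signal to noise.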 The conditions noted are these: small-molecule microarray, higher = more signal.
For experiment [19], the target named is Torsin-1A-interacting protein 1 (Homo sapiens) (UniProt Q5JTV8). The experiment can be described thus: compound microarray binding of lysate hLAP1 – cell lysate, small-molecule microarray, COS7 lysate, 635/667 nm fluorescence, primary screen (AID 1116). As to conditions: 635 nm fluorescence, higher = more signal.
Experiment [20] deals with Alpha-bungarotoxin (Bungarus multicinctus) (UniProt P60615). The experiment can be described thus: compounds binding labelled alpha-BTX control protein – biochemical, small-molecule microarray, Alexa647 label, 635/667 nm fluorescence, artefact control for SMM control protein annotation, profiling panel (AID 1117). As to conditions: alpha-BTX-A647 binding fluorescence, higher = more signal.
Sequence of Alpha-bungarotoxin (Bungarus multicinctus) (P60615 whole entry, looked up): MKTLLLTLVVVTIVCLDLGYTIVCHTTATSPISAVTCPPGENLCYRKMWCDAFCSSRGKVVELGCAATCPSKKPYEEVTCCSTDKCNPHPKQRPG

Sequence of Dickkopf-related protein 1 (Homo sapiens) (O94907 whole entry, looked up): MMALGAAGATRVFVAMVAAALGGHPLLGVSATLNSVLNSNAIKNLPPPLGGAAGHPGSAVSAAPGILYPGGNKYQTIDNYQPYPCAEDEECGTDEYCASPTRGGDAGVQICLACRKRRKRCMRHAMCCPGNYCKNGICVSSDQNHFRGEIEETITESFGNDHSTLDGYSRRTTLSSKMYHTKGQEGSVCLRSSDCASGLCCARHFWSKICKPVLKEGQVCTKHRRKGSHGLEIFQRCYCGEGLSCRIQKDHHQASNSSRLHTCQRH
Sequence of Torsin-1A-interacting protein 1 (Homo sapiens) (Q5JTV8 whole entry, looked up): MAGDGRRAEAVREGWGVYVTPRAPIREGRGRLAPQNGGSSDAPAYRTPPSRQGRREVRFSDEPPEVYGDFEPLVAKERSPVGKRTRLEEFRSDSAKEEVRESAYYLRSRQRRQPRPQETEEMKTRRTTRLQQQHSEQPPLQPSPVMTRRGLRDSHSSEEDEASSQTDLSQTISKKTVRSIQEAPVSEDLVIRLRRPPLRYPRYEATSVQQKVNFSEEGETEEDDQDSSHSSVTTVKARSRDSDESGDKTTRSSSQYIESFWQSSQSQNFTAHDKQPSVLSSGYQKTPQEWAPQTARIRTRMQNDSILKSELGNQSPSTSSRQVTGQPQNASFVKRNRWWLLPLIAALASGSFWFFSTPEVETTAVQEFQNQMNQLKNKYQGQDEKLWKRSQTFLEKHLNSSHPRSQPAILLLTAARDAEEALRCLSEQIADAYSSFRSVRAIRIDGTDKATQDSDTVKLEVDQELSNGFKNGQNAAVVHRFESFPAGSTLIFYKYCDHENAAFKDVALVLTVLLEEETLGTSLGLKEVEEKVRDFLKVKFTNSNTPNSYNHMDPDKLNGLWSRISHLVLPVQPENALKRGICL
Sequence of Fibroblast growth factor 10 (Homo sapiens) (O15520 whole entry, looked up): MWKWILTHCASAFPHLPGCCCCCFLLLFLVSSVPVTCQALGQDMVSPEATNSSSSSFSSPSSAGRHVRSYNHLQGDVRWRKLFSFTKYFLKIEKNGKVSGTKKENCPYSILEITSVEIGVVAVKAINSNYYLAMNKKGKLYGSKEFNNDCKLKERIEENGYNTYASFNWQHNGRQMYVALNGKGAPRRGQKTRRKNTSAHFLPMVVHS
Sequence of Left-right determination factor 2 (Homo sapiens) (O00292 whole entry, looked up): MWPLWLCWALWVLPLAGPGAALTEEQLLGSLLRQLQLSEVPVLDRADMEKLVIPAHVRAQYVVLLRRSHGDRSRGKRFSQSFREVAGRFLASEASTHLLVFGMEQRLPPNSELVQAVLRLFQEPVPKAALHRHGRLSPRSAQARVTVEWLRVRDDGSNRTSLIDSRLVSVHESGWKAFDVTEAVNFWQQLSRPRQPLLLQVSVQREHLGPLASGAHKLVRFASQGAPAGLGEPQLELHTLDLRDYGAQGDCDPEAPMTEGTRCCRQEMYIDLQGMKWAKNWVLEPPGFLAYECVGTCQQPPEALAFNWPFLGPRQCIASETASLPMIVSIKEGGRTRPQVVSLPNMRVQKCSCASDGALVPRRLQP
Sequence of Epidermal growth factor receptor (Homo sapiens) (P00533 whole entry, looked up): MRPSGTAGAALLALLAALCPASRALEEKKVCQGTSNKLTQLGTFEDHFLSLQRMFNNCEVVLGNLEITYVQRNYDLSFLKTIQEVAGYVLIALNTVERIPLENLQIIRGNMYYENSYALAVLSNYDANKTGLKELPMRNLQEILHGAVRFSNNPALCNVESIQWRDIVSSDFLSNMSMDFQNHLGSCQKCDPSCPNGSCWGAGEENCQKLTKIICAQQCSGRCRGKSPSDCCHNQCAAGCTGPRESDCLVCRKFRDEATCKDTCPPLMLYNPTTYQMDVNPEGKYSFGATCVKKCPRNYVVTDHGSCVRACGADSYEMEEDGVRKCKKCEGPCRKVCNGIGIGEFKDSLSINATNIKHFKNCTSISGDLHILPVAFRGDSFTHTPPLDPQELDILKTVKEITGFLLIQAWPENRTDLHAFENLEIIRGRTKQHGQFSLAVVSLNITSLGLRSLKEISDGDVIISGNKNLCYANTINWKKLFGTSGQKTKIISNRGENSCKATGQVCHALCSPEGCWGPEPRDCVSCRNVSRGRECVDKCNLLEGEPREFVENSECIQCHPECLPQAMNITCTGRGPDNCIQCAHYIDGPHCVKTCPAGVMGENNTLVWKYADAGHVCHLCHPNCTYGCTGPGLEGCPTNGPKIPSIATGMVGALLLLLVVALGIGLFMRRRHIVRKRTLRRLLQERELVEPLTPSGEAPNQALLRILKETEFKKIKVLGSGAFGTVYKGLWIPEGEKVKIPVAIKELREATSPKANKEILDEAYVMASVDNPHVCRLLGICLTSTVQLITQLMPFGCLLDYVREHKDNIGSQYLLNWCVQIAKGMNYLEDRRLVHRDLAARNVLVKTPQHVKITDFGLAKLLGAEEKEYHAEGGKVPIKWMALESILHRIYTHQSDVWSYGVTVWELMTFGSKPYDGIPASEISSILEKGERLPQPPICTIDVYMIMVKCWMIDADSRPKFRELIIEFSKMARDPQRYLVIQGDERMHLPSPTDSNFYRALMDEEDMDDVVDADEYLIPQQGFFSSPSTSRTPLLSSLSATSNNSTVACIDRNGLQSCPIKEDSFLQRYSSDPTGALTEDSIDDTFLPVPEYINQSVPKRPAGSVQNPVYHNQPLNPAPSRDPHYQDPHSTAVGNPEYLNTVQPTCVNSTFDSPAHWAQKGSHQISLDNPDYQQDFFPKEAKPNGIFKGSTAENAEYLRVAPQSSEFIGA
Sequence of Follistatin-related protein 3 (Homo sapiens) (O95633 whole entry, looked up): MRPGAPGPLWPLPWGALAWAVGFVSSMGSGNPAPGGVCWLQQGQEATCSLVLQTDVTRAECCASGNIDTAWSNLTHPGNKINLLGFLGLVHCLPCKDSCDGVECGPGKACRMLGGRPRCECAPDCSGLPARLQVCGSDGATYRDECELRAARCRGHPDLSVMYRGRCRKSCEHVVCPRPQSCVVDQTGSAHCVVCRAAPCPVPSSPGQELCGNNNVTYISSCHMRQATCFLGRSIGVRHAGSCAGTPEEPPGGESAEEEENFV

Take `Cc1ccc(S[C@]2(C(=O)NC3CC3)CC(=O)N(Cc3ccccc3C(F)(F)F)[C@@H]2c2ccc(CO)cc2I)cc1`: the composite z-score is 1.64 in experiment [1]; 0.913 in experiment [2]; 1.1 in experiment [3]; -0.28 in experiment [5]; -0.0828 in [6]; -0.385 in experiment [7]. The composite z-score in experiment [8] was -0.292; in [9] it was -0.425; in experiment [10], 1.72; in experiment [11] it was 0.33; in [13], -0.659; in [14], 0.514. For the same compound, the composite z-score in [15] was 1.14; in experiment [16] it was -0.124; in [17], 0.188; in experiment [18], 0.568; in [19], 0.955; in experiment [20], 0.0637. Moreover, the z-score in [4] is -2.01 (inactive); in experiment [12], -1.55.

Consider `C=CC[C@@]1(C(=O)NCc2ccccc2)N=C(c2ccc(OCCCO)cc2)O[C@@H]1c1ccccc1`, for which the composite z-score was 1.54 in experiment [1]; 0.787 in experiment [2]; 1.31 in [3]; -0.28 in [5]; 0.659 in [6]; -1.08 in experiment [7]. Further, the composite z-score in experiment [8] is -0.571; in experiment [9], -0.918; in [10], 0.997; in [11], 0.483; in experiment [13], -0.762; in experiment [14], 1.68. Also, the composite z-score in experiment [15] is 0.369; in experiment [16], -0.101; in experiment [17], 0.123; in experiment [18] it was 0.49; in experiment [19], 1.68; in [20] it was 1.1. Further, the z-score was -1.19 (inactive) in experiment [4] and -3.03 in [12].

Turning to `CC(C)C(=C=CC[C@@H](O)c1ccc(CO)o1)CCO`, the composite z-score is 1.78 in experiment [1]; -0.2 in experiment [2]; -0.479 in experiment [3]; 0.9 in experiment [5]; 0.367 in [6]; -0.171 in experiment [7]. In addition, the composite z-score was 0.197 in experiment [8]; 0.39 in experiment [9]; 1.08 in experiment [10]; 0.185 in experiment [11]; 0.0308 in [13]; -0.108 in [14]. Moreover, the composite z-score in [15] is -0.13; in experiment [16], -0.178; in experiment [17], -0.123; in [18] it was 0.0954; in [19], 0.42; in experiment [20], 0.205. The z-score in experiment [4] is -0.493 (inactive); in [12], -0.744.

`COCCCNC(=O)[C@@]1(Cc2ccccc2CN=[N+]=[N-])COC(c2ccc(OCCCO)cc2)=N1`: the composite z-score in [1] was 1.59; in [2], 1.28; in experiment [3], 1.39; in [5], 1.38; in [6], 0.266; in experiment [7], -0.474. Further, the composite z-score in experiment [8] is -0.0087; in experiment [9], -1.58; in experiment [10], 0.731; in experiment [11] it was 0.989; in [13], -0.645; in experiment [14] it was 1.78. In addition, the composite z-score came out at 0.96 in [15]; 0.299 in experiment [16]; 0.454 in experiment [17]; 1.75 in experiment [18]; 2.45 in experiment [19]; 0.911 in [20]. The figures for the z-score in experiment [4] and in experiment [12] were -0.807 (inactive) and -1.97, respectively.

For the compound `COCCOC(=O)N1C(=O)[C@@]2(c3ccccc31)[C@H](C(=O)Nc1nc3ccccc3s1)[C@H]1C(=O)O[C@H](c3ccccc3)[C@H](c3ccccc3)N1[C@@H]2c1ccc(O)cc1`, the composite z-score in [1] worked out at 1.05; in experiment [2], 0.356; in experiment [3] it was 0.361; in experiment [5], 0.998; in experiment [6] it was 1.29; in [7] it was 0.534. Moreover, the composite z-score is 0.775 in experiment [8]; 0.709 in experiment [9]; 0.927 in [10]; 1.1 in experiment [11]; 1.02 in experiment [13]; 1.74 in [14]. Further, the composite z-score in experiment [15] is 1.07; in [16] it was 0.0044; in experiment [17], 0.489; in [18], 0.134; in experiment [19] it was 0.94; in [20] it was 2.07. For the same compound, the z-score is -1.56 (inactive) in experiment [4] and -2.04 in [12].
